From PubChem BioAssay (Tox21)
Inconclusive results are not listed. The source made the active and inactive calls. Unless noted, calls follow the shape of the dose curve; as a rule, active = well fitted curve in the direction sought with a large enough effect in the repeat runs; inconclusive = weak or mixed curves; inactive = flat fitted curve, though single readings scatter.

Assays:
[1] = qHTS assay to test for compound auto fluorescence at 535 nm (green) in HEK293 cells (AID 720680); details: green autofluorescence 485/535 nm; series mostly up to 46 µM
[2] = qHTS assay to test for compound auto fluorescence at 535 nm (green) in HEK293 cell free culture (AID 720682); details: cell-free medium, green autofluorescence 485/535 nm; series mostly up to 46 µM
Summary of the method: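 Cell-free medium (DMEM, 10% FBS) receives compound or DMSO by pintool. Plate read directly at Ex 485/Em 535 nm. Signal converted to fluorescein equivalency.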

[3] = qHTS assay to test for compound auto fluorescence at 590 nm (red) in HEK293 cell free culture (AID 720683); details: cell-free medium autofluorescence, Ex540/Em590 red; series mostly up to 46 µM
Summary of the method: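 Tox21 10K library compounds were pinned into cell-free DMEM with 10% FBS and fluorescence was read at excitation 540 nm. Activity is expressed as Rose Bengal sodium equivalency.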

[4] = qHTS assay to test for compound auto fluorescence at 590 nm (red) in HepG2 cell free culture (AID 720684); details: cell-free medium autofluorescence, red 540/590 nm; series mostly up to 46 µM
Summary of the method: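 Measured in medium alone (MEM containing 10% FBS) following pintool addition of compound; emission at 590 nm with 540 nm excitation, referenced to Rose Bengal sodium.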

[5] = qHTS assay to test for compound auto fluorescence at 460 nm (blue) in HepG2 cell free culture (AID 720685); details: Cell-free culture medium, blue autofluorescence 405/460 nm; series mostly up to 46 µM
Summary of the method: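 Compound (23 nL) or DMSO pinned into cell-free MEM with 10% FBS; blue fluorescence read at 405/460 nm excitation/emission, expressed as auto-fluorescence equivalency to triamterene.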

[6] = qHTS assay to test for compound auto fluorescence at 535 nm (green) in HepG2 cell free culture (AID 720686); details: Cell-free medium, green autofluorescence 485/535 nm; series mostly up to 46 µM
[7] = qHTS assay to test for compound auto fluorescence at 460 nm (blue) in HepG2 cells (AID 720687); details: autofluorescence 405/460 nm, 1 h; series mostly up to 46 µM
Summary of the method: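 Cells (2,000/well in MEM with 10% FBS) attached overnight at 37 C, then were exposed to compound or DMSO for 1 hr at 37 C, 5% CO2. Fluorescence read at Ex/Em 405/460 nm, expressed as triamterene-equivalent signal.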

[8] = target: Glucocorticoid receptor (Homo sapiens) (UniProt P04150); experiment: qHTS assay to identify small molecule antagonists of the glucocorticoid receptor (GR) signaling pathway (AID 720692; active = well fitted inhibition curve with a large enough effect in the signal ratio in the repeat runs, not every such curve was filed as active; the % refers to the signal ratio; also: potency is read from the fitted curve at half-maximal effect); details: GR-bla HeLa, beta-lactamase FRET ratio, dexamethasone-stimulated, 18 h; series mostly up to 58.5 µM
Summary of the method: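 HeLa GR-bla cells; cmpd + dex 5 nM final, 18 h 37 C; LiveBLAzer B/G FRET substrate 2 h RT; fluorescence intensity read. Antagonist mode, qHTS.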

[9] = target: Glucocorticoid receptor (Homo sapiens) (UniProt P04150); experiment: qHTS assay to identify small molecule agonists of the glucocorticoid receptor (GR) signaling pathway (AID 720691; active = well fitted activation curve with a large enough effect in the signal ratio in the repeat runs, not every such curve was filed as active; the % refers to the signal ratio); details: GR-bla HeLa, beta-lactamase reporter ratio, 18 h; activation: at 62.4 µM (top of the series)
Summary of the method: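 Fluorescence intensity from LiveBLAzer B/G FRET substrate (2 h, room temperature) reports beta-lactamase expression driven by the glucocorticoid response element in GR-bla HeLa cells after 18 h compound exposure at 37 C.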

[10] = qHTS assay to test for compound auto fluorescence at 460 nm (blue) in HEK293 cell free culture (AID 720681); details: cell-free medium, autofluorescence 405/460 nm (blue); series mostly up to 46 µM
Summary of the method: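 Test compounds were pinned into cell-free culture medium (DMEM with 10% FBS) and fluorescence was read directly at Ex/Em 405/460 nm. Signals were expressed as fluorescence equivalents of triamterene, with DMSO vehicle as control.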

Measured: Potency

Glucocorticoid receptor (Homo sapiens), sequence (P04150 whole entry, looked up): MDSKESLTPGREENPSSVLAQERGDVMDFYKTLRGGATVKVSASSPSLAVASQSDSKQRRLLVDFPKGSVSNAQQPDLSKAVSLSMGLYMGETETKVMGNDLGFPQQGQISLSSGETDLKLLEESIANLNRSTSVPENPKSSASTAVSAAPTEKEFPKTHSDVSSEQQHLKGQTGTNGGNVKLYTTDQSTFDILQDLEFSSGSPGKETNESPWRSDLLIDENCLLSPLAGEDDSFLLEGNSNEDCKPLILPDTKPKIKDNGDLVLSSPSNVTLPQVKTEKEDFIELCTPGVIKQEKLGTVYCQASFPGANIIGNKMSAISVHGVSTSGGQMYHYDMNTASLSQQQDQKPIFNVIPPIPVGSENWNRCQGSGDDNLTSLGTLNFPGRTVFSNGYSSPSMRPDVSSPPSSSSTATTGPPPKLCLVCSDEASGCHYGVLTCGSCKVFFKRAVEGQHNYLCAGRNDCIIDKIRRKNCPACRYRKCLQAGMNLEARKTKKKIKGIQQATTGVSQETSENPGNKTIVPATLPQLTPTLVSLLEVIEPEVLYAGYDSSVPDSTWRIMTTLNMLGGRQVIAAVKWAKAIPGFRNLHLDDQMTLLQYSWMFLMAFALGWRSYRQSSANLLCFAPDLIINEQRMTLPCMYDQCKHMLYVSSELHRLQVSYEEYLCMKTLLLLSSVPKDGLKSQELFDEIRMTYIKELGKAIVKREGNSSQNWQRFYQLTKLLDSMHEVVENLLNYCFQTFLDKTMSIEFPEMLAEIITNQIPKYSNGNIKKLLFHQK

C=C[C@]1(C)C[C@@H](OC(=O)CSC(C)(C)CNC(=O)[C@H](N)C(C)C)[C@]2(C)[C@H](C)CC[C@]3(CCC(=O)[C@H]32)[C@@H](C)[C@@H]1O
inactive: [1] | [2] | [3] | [4] | [5] | [6] | [7] | [8]

O=C(CO)[C@@H](O)[C@H](O)[C@@H](O)C(=O)O
inactive: [1] | [2] | [3] | [4] | [5] | [6] | [7] | [9]

C#CCC(Cc1cnc2nc(N)nc(N)c2n1)c1ccc(C(=O)N[C@@H](CCC(=O)O)C(=O)O)cc1 (some centres undefined)
inactive: [1] | [2] | [3] | [4] | [6] | [9] | [8]

COC(=O)[C@H]1[C@H]2C[C@@H]3c4[nH]c5cc(OC)ccc5c4CCN3C[C@H]2C[C@H](OC)[C@@H]1OC
inactive: [1] | [2] | [3] | [4] | [6] | [9] | [8]

NCCC[C@H](N)C(=O)O
inactive: [1] | [2] | [3] | [4] | [5] | [7]

COCC(=O)Nc1cc(Sc2ccccc2)ccc1N=C(NC(=O)OC)NC(=O)OC
inactive: [1] | [2] | [4] | [5] | [6] | [7] | [9] | [8]

C=C1C(=C/C=C2\CCC[C@]3(C)[C@@H]([C@H](C)CCCC(C)(C)O)CC[C@@H]23)C[C@@H](O)C[C@@H]1O
inactive: [10] | [2] | [3] | [4] | [5] | [6] | [7]

OC[C@H]1O[C@@H](n2cnc3c2NC=NC[C@H]3O)C[C@@H]1O
inactive: [1] | [2] | [3] | [4] | [5] | [6] | [7] | [9] | [8]

CC(=C\c1ccccc1)/C=C1/SC(=S)N(CC(=O)O)C1=O
inactive: [1] | [2] | [4] | [5] | [6] | [7]

CCCCCCCCCCCCCCCC(=O)O[C@@H]1CC(C)=C(/C=C/C(C)=C/C=C/C(C)=C/C=C/C=C(C)/C=C/C=C(C)/C=C/C2=C(C)C[C@@H](OC(=O)CCCCCCCCCCCCCCC)CC2(C)C)C(C)(C)C1
active: [8] 12 µM
inactive: [1] | [2] | [3] | [4] | [5] | [6] | [7] | [9]

CCc1ccc2c(c1)N(CC(C)CN(C)C)c1ccccc1S2 (centres undefined)
inactive: [1] | [2] | [3] | [4] | [5] | [7] | [9]

CC1CC(OC(=O)C(O)c2ccccc2)CC(C)(C)C1 (centres undefined)
inactive: [10] | [2] | [3] | [4] | [5] | [6] | [7]

Cc1ccccc1CNc1ncnc2c1ncn2[C@@H]1O[C@H](CO)[C@@H](O)[C@H]1O
inactive: [1] | [2] | [3] | [4] | [5] | [6] | [7] | [9]

C[C@@H]1CCC2[C@@H](C)[C@@H](O)O[C@@H]3O[C@@]4(C)CC[C@@H]1[C@@]23OO4 (some centres undefined)
inactive: [1] | [2] | [3] | [4] | [5] | [6] | [7] | [9] | [8]

C#CCOc1ccc2c(C)cc(=O)oc2c1
inactive: [1] | [2] | [3] | [4] | [5] | [6] | [7] | [9] | [8]

CCCCCCCCCCCCCCCC(=O)OCCC1CCN(CCCN2c3ccccc3Sc3ccc(S(=O)(=O)N(C)C)cc32)CC1
inactive: [1] | [2] | [3] | [4] | [5] | [7] | [9] | [8]

O=C(CCCCCCCCCCCCC1CCCC1)Nc1ccc(S(=O)(=O)c2ccc(NC(=O)CCCCCCCCCCCCC3CCCC3)cc2)cc1
inactive: [1] | [2] | [3] | [4] | [5] | [6] | [7] | [9] | [8]

Nc1ncnc(Nc2ccc(Cl)cc2)n1
inactive: [1] | [2] | [3] | [4] | [5] | [7] | [9] | [8]

CC(=O)O[C@H]1CC[C@@]2(C)C(=CC[C@H]3[C@@H]4CC[C@H](C(C)=O)[C@@]4(C)CC[C@@H]32)C1
inactive: [1] | [2] | [3] | [4] | [5] | [6] | [7] | [9]

O=C(O)C1CCCN1 (centres undefined)
inactive: [1] | [2] | [3] | [4] | [5] | [6] | [7] | [9] | [8]

NC[C@@H]1O[C@H](O[C@H]2[C@@H](O)[C@H](O[C@@H]3[C@@H](O)[C@H](N)C[C@H](N)[C@H]3O[C@H]3O[C@H](CN)[C@@H](O)[C@H](O)[C@H]3N)O[C@@H]2CO)[C@H](N)[C@@H](O)[C@@H]1O
inactive: [1] | [2] | [3] | [4] | [5] | [6] | [7]

CC(C)=CCC/C(C)=C/C=C/C(C)=C/C=C/C(C)=C/C=C/C=C(C)/C=C/C=C(C)/C=C/C=C(\C)CCC=C(C)C
inactive: [1] | [2] | [3] | [4] | [5] | [6] | [7] | [9] | [8]

Cc1c(N)nc(C(CC(N)=O)NCC(N)C(N)=O)nc1C(=O)NC(C(=O)NC(C)C(O)C(C)C(=O)NC(C(=O)NCCc1nc(-c2nc(C(=O)NCCCN[C@@H](C)c3ccccc3)cs2)cs1)C(C)O)C(O[C@@H]1O[C@@H](CO)[C@@H](O)[C@H](O)[C@@H]1O[C@H]1O[C@H](CO)[C@@H](O)[C@H](OC(N)=O)[C@@H]1O)c1cnc[nH]1 (some centres undefined)
inactive: [1] | [2] | [3] | [4] | [5] | [7] | [9] | [8]

C[C@H](CSC(=O)c1ccccc1)C(=O)N1C[C@@H](Sc2ccccc2)C[C@H]1C(=O)O
inactive: [1] | [2] | [3] | [4] | [5] | [6] | [7] | [9] | [8]

S=C1SCN(Cc2ccccc2)CN1Cc1ccccc1
inactive: [1] | [2] | [3] | [4] | [5] | [7]

CC1=C(/C=C/C(C)=C/C=C/C(C)=C/C=C/C=C(C)/C=C/C=C(C)/C=C/C2=C(C)C[C@@H](O)CC2(C)C)C(C)(C)C[C@H](O)C1
active: [8] 23.9 µM
inactive: [1] | [2] | [4] | [5] | [6] | [7] | [9]

Cc1cc(C)c(NC(=O)C[C@H](CC(=O)O)c2cccc3ccccc23)c(C(=O)N2CCC3(CCCC3)CC2)c1
inactive: [1] | [2] | [4] | [5] | [6] | [7] | [9]
active: [8] 10.7 µM

CC(=O)O[C@H]1C[C@@H]2CC[C@@H]3[C@H](CC[C@@]4(C)[C@H]3C[C@H](N3CC[N+](C)(C)CC3)[C@@H]4OC(C)=O)[C@@]2(C)C[C@@H]1N1CC[N+](C)(C)CC1
inactive: [10] | [2] | [3] | [4] | [5] | [6] | [7]

CCOC(=O)[C@@H](N)CS
inactive: [10] | [2] | [3] | [4] | [5] | [7] | [9] | [8]

CC[C@H](CC[C@@H](C)[C@H]1CC[C@H]2[C@@H]3CC=C4C[C@@H](O)CC[C@]4(C)[C@H]3CC[C@]12C)C(C)C
inactive: [10] | [2] | [3] | [4] | [5] | [6] | [7] | [9] | [8]

CC1(C)C2CC[C@]3(C)[C@H](C(=O)C=C4[C@@H]5C[C@@](C)(C(=O)O)CC[C@]5(C)CC[C@]43C)[C@@]2(C)CC[C@@H]1O[C@H]1O[C@H](C(=O)O)[C@@H](O)[C@H](O)[C@H]1O[C@@H]1O[C@H](C(=O)O)[C@@H](O)[C@H](O)[C@H]1O (some centres undefined)
inactive: [10] | [2] | [4] | [5] | [6] | [7]

NNc1nnc(Cc2ccncc2)c2ccccc12
inactive: [10] | [2] | [3] | [4] | [5] | [6] | [7] | [9] | [8]

CO/N=C(\C(=O)N[C@@H]1C(=O)N2C(C(=O)O)=C(CSc3nnnn3C)CS[C@H]12)c1csc(N)n1
inactive: [10] | [2] | [4] | [5] | [6] | [7] | [9] | [8]
